Measurements: PubChem BioAssay (EPA / NIEHS)
The source made the active and inactive calls. Rule for the calls: active = hit-call score of the fitted dose curve at least 0.9, where 1 is the maximum; inactive = score below 0.9.

What was measured:
Settings in all cases: mRNA level, 48 h; actives raise or lower the signal
[1] = read-out: Pro-epidermal growth factor (Homo sapiens) (UniProt P01133); experiment: LTEA_HepaRG_EGF: Life Technologies and Expression Analysis (LTEA) Assay for Epidermal growth factor (EGF) using HepaRG (AID 2283489)
Procedure, shortened: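 EGF expression changes in human HepaRG cells are scored by bidirectional fitting relative to 0.5% DMSO controls. Chemicals are tested at eight half-log concentrations up to 100 uM for 48 h in serum-free induction medium.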

[2] = read-out: Early growth response protein 1 (EGR1) transcription factor, EGR1 (gene 1958); experiment: LTEA_HepaRG_EGR1: Life Technologies and Expression Analysis (LTEA) Assay for Early growth response protein 1 (EGR1) transcription factor using HepaRG (AID 2283490)
Procedure, shortened: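 EGR1 transcript levels quantified by qRT-PCR (Fluidigm arrays) against three housekeeping genes after 48 h chemical exposure of HepaRG cells. Eight-point half-log series topping at 100 uM, 0.5% DMSO vehicle, analyzed for gain or loss.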

[3] = read-out: Ezrin (EZR), EZR (gene 7430); experiment: LTEA_HepaRG_EZR: Life Technologies and Expression Analysis (LTEA) Assay for Ezrin (EZR) using HepaRG (AID 2283491)
Procedure, shortened: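 Differentiated human HepaRG cells, 48 h after plating, were exposed in serum-free induction medium for 48 hours to eight half-log concentrations up to 100 uM in 0.5% DMSO. EZR mRNA was measured by TaqMan qRT-PCR, normalized to ACTB, GAPDH and POLR2A, and fitted bidirectionally against DMSO.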

[4] = read-out: Cytochrome P450 3A7 (Homo sapiens) (UniProt P24462); experiment: LTEA_HepaRG_CYP3A7: Life Technologies and Expression Analysis (LTEA) Assay for CYP3A7 using HepaRG (AID 2283492)
Procedure, shortened: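 Cells were thawed, plated, cultured 48 h, then treated for a further 48 h with chemicals (eight-point half-log series from 100 uM, 0.5% DMSO). RNA was isolated and CYP3A7 expression quantified by qRT-PCR normalised to ACTB, GAPDH and POLR2A.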

CYP3A5 (gene 1577) = experiment: LTEA_HepaRG_CYP3A5: Life Technologies and Expression Analysis (LTEA) Assay for CYP3A5 using HepaRG (AID 2283493)
Procedure, shortened: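 Human HepaRG hepatic cells receive 48 h chemical treatment at eight concentrations (half-log steps from 100 uM) in 0.5% DMSO. Expression of CYP3A5 is quantified by Fluidigm qRT-PCR and normalized to three reference genes.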

[5] = read-out: Fatty Acid-Binding Protein 1 (FABP1), FABP1 (gene 2168); experiment: LTEA_HepaRG_FABP1: Life Technologies and Expression Analysis (LTEA) Assay for Fatty Acid-Binding Protein 1 (FABP1) using HepaRG (AID 2283494)
Procedure, shortened: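 FABP1 expression by TaqMan qRT-PCR, normalised to three housekeeping genes, in HepaRG cells after 48 h chemical treatment. Eight-point half-log series topping at 100 uM in 0.5% DMSO, duplicates; gain or loss fitted relative to vehicle.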

[6] = read-out: Cytochrome P450 4A22 (Homo sapiens) (UniProt Q5TCH4); experiment: LTEA_HepaRG_CYP4A22: Life Technologies and Expression Analysis (LTEA) Assay for Cytochrome P450 4A22 (CYP4A22) using HepaRG (AID 2283495)
Procedure, shortened: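 Cryopreserved HepaRG cells, plated and cultured 48 h, then switched to serum-free induction medium and treated 48 h (duplicates, up to 100 uM, half-log steps, 0.5% DMSO). Expression change of CYP4A22 was fitted bidirectionally against vehicle.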

[7] = read-out: Cytochrome P450 7A1 (Homo sapiens) (UniProt P22680); experiment: LTEA_HepaRG_CYP7A1: Life Technologies and Expression Analysis (LTEA) Assay for Cytochrome P450 7A1 (CYP7A1) using HepaRG (AID 2283496)
Procedure, shortened: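 HepaRG, 48 h exposure, 8-pt half-log series from 100 uM, 0.5% DMSO vehicle, duplicates. Readout: TaqMan qRT-PCR mRNA vs three housekeeping genes; bidirectional curve fit against DMSO baseline.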

[8] = read-out: Glutathione S-Transferase (GSTA2), GSTA2 (gene 2939); experiment: LTEA_HepaRG_GSTA2: Life Technologies and Expression Analysis (LTEA) Assay for Glutathione S-Transferase (GSTA2) using HepaRG (AID 2283497)
Procedure, shortened: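 GSTA2 transcript levels came from Fluidigm TaqMan qRT-PCR normalized to three housekeeping genes, fitted in both directions against DMSO. HepaRG cultures received chemicals for 48 h in serum-free induction medium (0.5% DMSO), 8 half-log concentrations up to 100 uM, duplicate.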

[9] = read-out: Glutamate-cysteine ligase catalytic (GCLC), GCLC (gene 2729); experiment: LTEA_HepaRG_GCLC: Life Technologies and Expression Analysis (LTEA) Assay for Glutamate-cysteine ligase catalytic (GCLC) using HepaRG (AID 2283498)
Procedure, shortened: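 Expression by TaqMan qRT-PCR, normalized to three housekeeping genes (ACTB, GAPDH, POLR2A), with up- or down-regulation fitted against DMSO. HepaRG cells dosed in duplicate for 48 h with 8 half-log concentrations up to 100 uM, vehicle 0.5% DMSO.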

[10] = read-out: growth arrest and DNA damage 45 (GADD45G), GADD45G (gene 10912); experiment: LTEA_HepaRG_GADD45G: Life Technologies and Expression Analysis (LTEA) Assay for growth arrest and DNA damage 45 (GADD45G) using HepaRG (AID 2283499)
Procedure, shortened: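 Human hepatic HepaRG line treated 48 h with chemicals (eight concentrations, half-log steps from 100 uM); transcript induction or repression of GADD45G scored by qRT-PCR versus DMSO vehicle.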

[11] = read-out: Glutathione S-transferase M3 (GSTM3), GSTM3 (gene 2947); experiment: LTEA_HepaRG_GSTM3: Life Technologies and Expression Analysis (LTEA) Assay for Glutathione S-transferase M3 (GSTM3) using HepaRG (AID 2283501)
Procedure, shortened: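 Changes in GSTM3 expression, an oxidative-stress marker, were scored by bidirectional curve fitting against 0.5% DMSO vehicle. Human HepaRG cultures received chemicals for 48 h in duplicate, highest concentration 100 uM with half-log dilutions.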

[12] = read-out: Heat shock 70 kDa protein 1 (HSPA1A), gene 3303; experiment: LTEA_HepaRG_HSPA1A: Life Technologies and Expression Analysis (LTEA) Assay for Heat shock 70 kDa protein 1 (HSPA1A) using HepaRG (AID 2283502)
Procedure, shortened: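 Cells were plated and cultured for 48 h, then switched to serum-free induction medium. Chemicals were added at eight half-log concentrations up to 100 uM for 48 h. RNA was then isolated and HSPA1A measured by qRT-PCR with bidirectional curve fitting against DMSO.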

[13] = read-out: Hypoxia-inducible factor 1-alpha (Homo sapiens) (UniProt Q16665); experiment: LTEA_HepaRG_HIF1A: Life Technologies and Expression Analysis (LTEA) Assay for Hypoxia-inducible factor 1 (HIF1A) Trancription factor using HepaRG (AID 2283503)
Procedure, shortened: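 HIF1A transcript level read by qRT-PCR (ACTB, GAPDH, POLR2A normalization) after 48 h chemical exposure of HepaRG cultures. Eight half-log concentrations, top 100 uM, 0.5% DMSO vehicle, duplicates; bidirectional curve fit against DMSO baseline.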

[14] = read-out: 3-Hydroxy-3-Methylglutaryl-CoA Synthase 2 (HMGCS2), HMGCS2 (gene 3158); experiment: LTEA_HepaRG_HMGCS2: Life Technologies and Expression Analysis (LTEA) Assay for 3-Hydroxy-3-Methylglutaryl-CoA Synthase 2 (HMGCS2) using HepaRG (AID 2283504)
Procedure, shortened: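 Expression of HMGCS2 in human HepaRG liver cells is measured by qRT-PCR 48 h after dosing (highest 100 uM, half-log series, 0.5% DMSO). Values come from bidirectional concentration-response fitting with DMSO as baseline.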

HGF (gene 3082) = experiment: LTEA_HepaRG_HGF: Life Technologies and Expression Analysis (LTEA) Assay for Hepatocyte Growth Facto (HGF) using HepaRG (AID 2283505)
Procedure, shortened: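 Gain or loss of HGF mRNA in human HepaRG liver cells after 48 h chemical exposure; eight concentrations up to 100 uM with 0.5% DMSO vehicle, quantified by TaqMan qRT-PCR.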

[15] = read-out: Insulin Like Growth Factor 1 (IGF1), IGF1 (gene 3479); experiment: LTEA_HepaRG_IGF1: Life Technologies and Expression Analysis (LTEA) Assay for Insulin Like Growth Factor 1 (IGF1) using HepaRG (AID 2283506)
Procedure, shortened: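 Cells are thawed, plated and cultured 48 h, then exposed in duplicate to chemical (highest 100 uM, half-log steps, 0.5% DMSO) for another 48 h. Total RNA is analysed by Fluidigm qRT-PCR for IGF1 expression relative to vehicle.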

[16] = read-out: Intercellular Adhesion Molecule 1 (ICAM1), ICAM1 (gene 3383); experiment: LTEA_HepaRG_ICAM1: Life Technologies and Expression Analysis (LTEA) Assay for Intercellular Adhesion Molecule 1 (ICAM1) using HepaRG (AID 2283507)
Procedure, shortened: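 Gain or loss of transcript in HepaRG hepatic cells is quantified by qRT-PCR after 48 h chemical exposure (up to 100 uM, half-log steps), with DMSO as baseline.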

[17] = read-out: Insulin-like growth factor-binding protein 1 (IGFBP1), IGFBP1 (gene 3484); experiment: LTEA_HepaRG_IGFBP1: Life Technologies and Expression Analysis (LTEA) Assay for Insulin-like growth factor-binding protein 1 (IGFBP1) using HepaRG (AID 2283508)
Procedure, shortened: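 mRNA induction or loss was quantified by qRT-PCR after 48 h chemical exposure of human HepaRG cells, with 0.5% DMSO as vehicle and baseline. Concentration-response over eight points up to 100 uM.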

[18] = read-out: Glutamate-cysteine ligase regulatory (GCLM), GCLM (gene 2730); experiment: LTEA_HepaRG_GCLM: Life Technologies and Expression Analysis (LTEA) Assay for Glutamate-cysteine ligase regulatory (GCLM) using HepaRG (AID 2283500)
Procedure, shortened: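 Endpoint is GCLM transcript level by qRT-PCR, normalized to three housekeeping genes, after 48 h chemical exposure of human HepaRG cells (0.5% DMSO vehicle, top 100 uM, half-log dilutions). Fitting was bidirectional relative to DMSO.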

Measured: AC50

Chain of Hypoxia-inducible factor 1-alpha (Homo sapiens) (Q16665 whole entry, looked up): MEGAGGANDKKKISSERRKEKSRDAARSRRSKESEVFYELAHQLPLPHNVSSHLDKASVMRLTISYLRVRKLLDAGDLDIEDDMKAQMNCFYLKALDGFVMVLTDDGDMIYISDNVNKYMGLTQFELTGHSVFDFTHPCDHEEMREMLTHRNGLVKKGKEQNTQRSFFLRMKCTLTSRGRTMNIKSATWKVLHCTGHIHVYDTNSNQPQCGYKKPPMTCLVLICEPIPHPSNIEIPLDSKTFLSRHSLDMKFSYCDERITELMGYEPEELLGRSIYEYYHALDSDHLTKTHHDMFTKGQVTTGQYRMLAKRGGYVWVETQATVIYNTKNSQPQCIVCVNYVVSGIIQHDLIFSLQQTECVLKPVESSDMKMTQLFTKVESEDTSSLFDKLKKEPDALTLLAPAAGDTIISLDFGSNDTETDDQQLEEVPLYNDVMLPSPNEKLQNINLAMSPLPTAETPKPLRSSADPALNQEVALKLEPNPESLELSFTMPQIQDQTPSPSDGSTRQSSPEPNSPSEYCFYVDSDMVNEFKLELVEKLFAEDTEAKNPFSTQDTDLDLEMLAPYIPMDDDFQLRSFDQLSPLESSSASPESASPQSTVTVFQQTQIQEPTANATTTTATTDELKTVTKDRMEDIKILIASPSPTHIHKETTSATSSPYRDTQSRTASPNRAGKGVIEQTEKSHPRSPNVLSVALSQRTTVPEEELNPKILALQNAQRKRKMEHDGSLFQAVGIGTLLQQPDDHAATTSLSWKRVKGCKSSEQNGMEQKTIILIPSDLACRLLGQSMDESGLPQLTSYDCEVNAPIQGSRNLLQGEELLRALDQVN
Chain of Cytochrome P450 3A7 (Homo sapiens) (P24462 whole entry, looked up): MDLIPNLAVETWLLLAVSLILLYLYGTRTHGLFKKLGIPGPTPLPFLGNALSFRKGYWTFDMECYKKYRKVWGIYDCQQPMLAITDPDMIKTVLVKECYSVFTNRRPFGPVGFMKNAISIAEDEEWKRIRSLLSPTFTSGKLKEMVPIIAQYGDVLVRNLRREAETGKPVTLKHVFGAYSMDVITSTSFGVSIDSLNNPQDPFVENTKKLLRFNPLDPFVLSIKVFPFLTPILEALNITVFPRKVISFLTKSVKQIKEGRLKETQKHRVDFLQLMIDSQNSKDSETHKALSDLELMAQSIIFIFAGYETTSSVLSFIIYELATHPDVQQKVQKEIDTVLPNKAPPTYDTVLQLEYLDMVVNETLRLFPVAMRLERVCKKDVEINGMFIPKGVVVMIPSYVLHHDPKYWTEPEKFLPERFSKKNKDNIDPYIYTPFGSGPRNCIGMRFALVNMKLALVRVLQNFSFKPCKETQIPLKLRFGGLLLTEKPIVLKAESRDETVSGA

COP(=S)(OC)SCn1nnc2ccccc2c1=O
not listed: [18]
inactive: all other assays above

CC(C)C1(C)N=C(c2ncccc2C(=O)O)NC1=O (stereo unspecified)
inactive: all assays above

Cc1c(COC(=O)[C@@H]2[C@H](/C=C(\Cl)C(F)(F)F)C2(C)C)cccc1-c1ccccc1
active: [4] 4.87 µM | [5] 35 µM | [7] 14.8 µM | [15] 34.7 µM
not listed: [9]
inactive: all other assays above

Nc1c(Cl)c(F)nc(OCC(=O)O)c1Cl
not listed: [6] | [11]
inactive: all other assays above
